Results filed as inconclusive are left out. Entries that show only a call come without a potency. Active and inactive are the calls of the source. The call rests on the fitted dose curve; in most records, active means well fitted activation curve with a large enough effect; inconclusive means small, poorly fitted or top-dose-only effect; inactive means no such curve, though single readings can be large or run the other way.
Assay: qHTS Assay for Rab9 Promoter Activators: Hit Validation Using Renilla Luciferase Read-Out for Rab9
Settings: Huh7 Rab9 promoter Renilla luciferase reporter, 24 h; series mostly up to 76.9 µM
Source text: Niemann Pick Type C (NPC) is a rare neurodegenerative lipidosis that is characterized by lipid storage in the endosomal/lysosomal system. Treatment modalities for this devastating disease are currently non-existent due to the severe obstacles associated with accessing the central nervous system with proteins or genes. The majority of mutations causing NPC disease are missense mutations that are distributed throughout the length of the NPC1 protein, with the most prevalent being the I1061T allele. Although NPC1 mutant proteins may be functional, they are typically trapped in the ER due to misfolding. […] We have developed and optimized a cell based renilla luciferase reporter assay in 1536 well format for the identification of up-regulators of the mutant Rab9 promoter. This assay presents data on the validation of hits from the primary screen, which used a firefly luciferase read-out. NIH Chemical Genomics Center [NCGC] NIH Molecular Libraries Probe Production centers Network [MLPCN] MLPCN Grant: MH089375 Assay Submitter (PI): Yiannis A. Ioannou
Huh7 cells stably expressing NPC promoter-luciferase will be seeded at 1,500 cells/well in 5 uL in 1,536-well white opaque plates with 23 nL/well of compound in DMSO solution. The assay plates will be incubated at 37 deg C for 24 hours, after which 3 uL/well BriteLite plus luciferase detection reagent mixture (Perkin Elmer) will be added. Luminescence signal will be measured in a ViewLux plate reader (Perkin Elmer) after a 10 minute incubation at the room temperature.
Potency means the concentration at half of the fitted maximal effect.

| Structure (SMILES) | Potency |
| --- | --- |
| CCOc1ccc(CNC(=O)C2CCCN(S(C)(=O)=O)C2)cc1OC (stereo not given) | inactive |
| COc1ccc(-n2c(N)c(C(=O)NCc3ccco3)sc2=S)cc1 | inactive |
| C=CCc1ccc(OCCOCCNCCOC)c(OC)c1 | inactive |
| Cc1ccc(N=Cc2sc(O)c3ccccc23)c(C)c1 | inactive |
| CCOC(=O)CSc1nc2cc3c(cc2cc1C#N)OCO3 | inactive |
| COc1ccc(/C=C\c2onc(C)c2S(=O)(=O)N2CCC(C(=O)NCCC(C)C)CC2)cc1 | inactive |
| O=C(/C=C/c1ccco1)NCC1OCCc2ccccc21 (stereo not given) | inactive |
| CCC(=O)Nc1cc(-c2cc3ccccc3oc2=O)ccc1OC | inactive |
| CCN(Cc1nc2cc(Cl)ccc2c(=O)[nH]1)C(=O)C1CC(=O)N(c2cccc3ccccc23)C1 (stereo not given) | inactive |
| COc1ccccc1C(=O)Nc1nnc(SCC(=O)NC2CCCC2)s1 | inactive |
| COC(=O)Nc1nc2ccc(Br)cc2s1 | inactive |
| CC(C)(C)C(=O)N/C(N)=N/c1nc2ccccc2o1 | inactive |
| CNC(=O)Cn1nc(C)c2ccccc2c1=O | inactive |
| COc1cccc(NC(=O)CN2C(=O)CSc3ccc(S(=O)(=O)N4CCC(C)CC4)cc32)c1 | inactive |
| CC(=O)Nc1ccc(NC(=O)COc2ncnc3ccccc23)cc1 | inactive |
| CCOC(=O)c1ccc(-c2nnc(-c3ccc(Cl)cc3Cl)o2)cc1 | inactive |
| Nc1c(N(CCO)C(=O)/C=C/c2ccco2)c(=O)[nH]c(=O)n1Cc1ccccc1 | inactive |
| COc1ccc(-c2noc(N3CCCC(C(=O)Nc4ccccc4F)C3)n2)cc1 (stereo not given) | inactive |
| Cc1ccc(CNC(=O)Nc2ccc(C)cc2)cc1 | inactive |
| O=C(CCS(=O)(=O)c1ccccc1)Nc1ccc(-c2nc3ccccc3s2)cc1 | inactive |

| Structure (SMILES) | Potency |
| --- | --- |
| CC(=O)Nc1nnc(SCC(=O)NCCOc2ccccc2)s1 | inactive |
| O=C(NC(=S)Nc1ccc(CN2CCCCC2)cc1)c1cc2ccccc2o1 | inactive |
| Cc1c(C(O)CN2CCN(Cc3ccc4c(c3)OCO4)CC2)c2ccccc2n1C (stereo not given) | inactive |
| CCOC(=O)c1cc2sccc2n1CC(=O)N1CCCc2ccccc21 | inactive |
| CCC(C)(C)NC(=O)C(c1ccc(OC)cc1)N(Cc1cccs1)C(=O)CCC(=O)Nc1cc(C)on1 (stereo not given) | inactive |
| Cc1cc(C)c2c(N)c(C(=O)Nc3ccc([N+](=O)[O-])cc3)sc2n1 | inactive |
| COc1ccc(/C=C\C(=O)c2c(O)ccc3c(C)cc(=O)oc23)cc1OC | inactive |
| CCCCn1c(CCNC(=O)c2cccs2)nc2ccccc21 | inactive |
| CCC(=O)NC(=S)Nc1ccc(N2CCOCC2)cc1 | inactive |
| O=C(C[N+]1(CC#Cc2ccccc2)CCCCC1)c1ccccc1 | inactive |
| CC(Sc1ncnc2c1cnn2-c1ccccc1)C(=O)Nc1ccc(N2CCOCC2)cc1 (stereo not given) | inactive |
| COc1cccc(CNC(=O)CN(c2cc(C)cc(C)c2)S(=O)(=O)c2c(C)noc2C)c1 | inactive |
| CC(C)CC(=O)N1CCN(c2ccc(NC(=O)c3ccco3)cc2)CC1 | inactive |
| CC1CCCN(C(=S)Nc2ccc(Nc3ccccc3)cc2)C1 (stereo not given) | inactive |
| Cc1noc(/C=C/N(C)C)c1S(=O)(=O)N1CCCC(C(=O)N2CCCCC2)C1 (stereo not given) | inactive |
| Cc1cccc(N2CCN(C(=S)c3ccccc3)CC2)c1 | inactive |
| COc1ccc(-c2nnc(SCC(=O)/C(C#N)=C(\C)N)o2)cc1 | inactive |
| CC(=O)c1cccc(NC(=O)N2CCOCC2)c1 | inactive |
| COc1ccc(S(=O)(=O)NC(C(=O)NCCc2ccccn2)C(C)C)cc1 (stereo not given) | inactive |
| CC(=O)c1c(C)[nH]c(C(=O)Nc2cccc(S(=O)(=O)N(C)C)c2)c1C | 20.7 µM (active) |

— PubChem BioAssay AID624116 (National Center for Advancing Translational Sciences (NCATS), 2012)
